# Measurements reported in PubChem BioAssay AID504690 (Sanford-Burnham Center for Chemical Genomics, 2011).
# The whole screen tested about 350,000 compounds, of which about 2,700 (0.77%) were called active. The sample holds actives, similar compounds and a random draw of the others, so the mix is not that of the screen. A number with no mark means an inactive call.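 How the source made its calls: active means inhibition reaching at least a set limit at 20 µM in the primary screen (cut at about 59% in these data); inactive means the rest.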
# Test system: glucose-6-phosphate dehydrogenase-6-phosphogluconolactonase (Plasmodium falciparum 3D7)
# Experiment: inhibition of malaria parasite G6PD (PfGluPho) – biochemical, fluorescence intensity, uHTS, primary screen (AID 504690);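 further: 0% = DMSO wells with substrate and 100% = DMSO wells lacking glucose-6-phosphate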
# Conditions: PfGluPho enzyme, NADPH resazurin-diaphorase fluorescence; at 20 µM; active compounds read high
row,SMILES,inhibition
1,Cc1cccn2c(CNCC(C)Oc3cccnc3)c(C(=O)N3CCOCC3)nc12 (stereo unspecified),9.53%
2,O=C(COC(=O)c1cccc(Cl)c1)NC1CCCCCCC1,17.2%
3,CN1CCN(CCCCOc2ccccc2-c2ccccc2)CC1,5.8%
4,O=[N+]([O-])c1ccc(N2CCN(c3ccc(O)cc3)CC2)c(Cl)c1,61.5% (active)
5,CCCCCN(C(=O)CCC(=O)OCC(=O)NCc1ccc(OC)cc1)c1c(N)n(CCCC)c(=O)[nH]c1=O,6.98%
6,O=C(Nc1nc(-c2ccncc2)cs1)C1COc2ccccc2O1 (stereo unspecified),82.1% (active)
7,CCOc1ccc(/C(O)=C2\C(=O)C(=O)N(c3ccc(OC)cc3)C2c2ccccc2[N+](=O)[O-])cc1 (stereo unspecified),-3.26%
8,O=C1CC(C(F)(F)C(F)(F)C(F)(F)C(F)(F)F)=Nc2ccccc2N1,6.19%
9,COCC(=O)Nc1c(I)c(C(=O)NCC(O)CO)c(I)c(C(=O)N(C)CC(O)CO)c1I (stereo unspecified),-11%
10,CC(C)(C)n1ncc2c(=O)n(Cc3c(Cl)cccc3Br)cnc21,-2.98%
11,NC1=CC(=O)C(=O)c2cccnc21,51.8%
12,O=c1[nH]c2ccccc2s1,5.6%
13,CC(C)Cc1nnc(N)s1,-0.68%
14,FC(F)(F)c1ccc2c3n(nc2c1)CCN=C3c1ccc(Cl)cc1,21.6%
15,Cc1ccc2c(c1)NCC(C(=O)NC1CCC(C)CC1)O2 (stereo unspecified),18.8%
16,O=C1/C(=C\c2cccnc2)CN(Cc2ccccc2)C/C1=C\c1cccnc1,20.5%
17,CCOC(=O)Cc1ncccc1C(=O)Nc1ccc(OC(F)(F)F)cc1,-20.5%
18,O=C(CCc1ccc(O)cc1)NN=Cc1cc(Br)ccc1O,-4.92%
19,O=C1C=CC(=O)N1c1ccc(N2CCCCC2)cc1,59.2% (active)
20,Fc1cccc(CSc2nnc3ccc(-c4ccncc4)nn23)c1,1.54%
21,COc1ccc(Cl)cc1NC(=O)CN(C)C(=O)CNC(=O)C12CC3CC(CC(C3)C1)C2,-2.93%
22,COc1cc(C(=O)CCc2ccc3c(c2)OCO3)cc(OC)c1OC,31.9%
23,CCOc1ccccc1Nc1ccc2nonc2c1[N+](=O)[O-],77.2% (active)

row,SMILES,inhibition
1,CC(C)C[C@H](NC(=O)N1CCn2c1nc1ccccc12)C(=O)NC1CC1,-6.34%
2,CC(=O)Nc1ccc(CC#N)cc1,-8.66%
3,CCOC(=O)CSc1nnc(NC(=O)c2cccc(S(=O)(=O)N3CCCC3)c2)s1,-21.8%
4,Cc1ccc(C(=O)/C=C/c2c(C)nn(-c3ccccc3)c2Cl)cc1,71.4% (active)
5,O=C(COc1ccccc1)Nc1ccc(C(=O)N2CCCC2)cc1,-12.5%
6,O=C(c1cccnc1)N1CCN(S(=O)(=O)c2cccs2)CC1,-17.9%
7,Cn1cnnc1SCC(=O)Nc1ccc(N2CCOCC2)cc1,7.84%
8,CCc1cccc(C)c1NS(=O)(=O)c1cc(Br)cnc1N,-9.37%
9,CCc1c(C)[nH]c(=S)c(C#N)c1C,60.6% (active)
10,Cc1ccc(OCC(=O)NC(C)c2ccccc2)c([N+](=O)[O-])n1 (stereo unspecified),-11.2%
11,CN1CCN(NC(=O)c2ccc(S(=O)(=O)N3CCCCCC3)cc2)CC1,5.23%
12,O=C(CN1CCOCC1)Nc1ccccc1,-18.6%
13,O=C(Nc1nncs1)c1cccc(S(=O)(=O)N2CCCCC2)c1,-40.8%
14,Cc1ccc(N(C(=O)CC2NC(=O)NC2=O)C2(C(=O)NC3CCCC3)CCCCC2)cc1 (stereo unspecified),2.93%
15,O=C(CCn1nnc2ccccc21)OCC(=O)c1ccc([N+](=O)[O-])cc1,59.2% (active)
16,CC(C)C(c1nnnn1C1CCCC1)N1CCN(c2ccccc2F)CC1 (stereo unspecified),1.8%
17,O=C(CCN1C(=O)COc2ccccc21)NCCCN1CCN(c2ccc(F)cc2)CC1,-3.8%
18,Oc1ccc(N=Cc2c(O)ccc3ccccc23)cc1,62.9% (active)
19,Cc1oc(C)c(C(=O)NCCCC(=O)O)c1C(=O)NCCCC(=O)O,2.34%
20,Cc1ccc(S(=O)(=O)N2CCCCC2)cc1NC(=O)[C@@H]1CCCN1C(=O)c1cccs1,-10%
21,O=C(COC(=O)CN1C(=O)C2CCCCC2C1=O)Nc1ccc(F)c(F)c1F (stereo unspecified),14.5%
22,Cc1cc(Nc2ccc(Cl)cc2)nc(N2CCOCC2)n1,74.6% (active)
23,CCOC(=O)N1CCC(NC(=O)c2ccc3nc(N4CCOCC4)sc3c2)CC1,-2.75%

row,SMILES,inhibition
1,CCc1cccc2c3c([nH]c12)C(CC)(CC(=O)O)OCC3 (stereo unspecified),-16.9%
2,O=C(CCS(=O)(=O)c1cccc2nonc12)NCCc1ccccc1Cl,0.62%
3,Cc1ccnc(-n2sc3ccccc3c2=O)n1,97% (active)
4,Cc1ccc2nc(-c3cccc(Br)c3)cc(C(=O)Nn3cnnc3)c2c1,59.4% (active)
5,C=CCNC(=O)c1sc(SC)cc1-c1ccc(Cl)cc1,9.14%
6,CCCCN(C(=O)c1ccc(S(=O)(=O)N2CCOCC2)cc1)C1CCS(=O)(=O)C1 (stereo unspecified),-2.48%
7,CCCCC1=CC2=CC(=O)C(C)(OC(=O)CC)C(=O)C2=CN1CCCOC(C)C (stereo unspecified),34.2%
8,COc1ccc(-n2c(C)cc(C(=O)CSc3nnc(-c4cccs4)o3)c2C)cc1,83.3% (active)
9,CC(C)(C)c1nnc(NC(=O)C2c3ccccc3Oc3ccccc32)s1,77.4% (active)
10,Cc1ccc(S(=O)(=O)N2C[C@@H](C)[C@]3(C2)[C@H](O)[C@H](OC(=O)NCc2ccccc2)C[C@H]2C(=O)N(c4ccccc4)C(=O)[C@H]23)cc1,24.5%
11,CCCN(CCC)C(=O)C1c2ccccc2Oc2ccccc21,-24.1%
12,Cc1nn(-c2ccccc2)c(Cl)c1/C=C/C(=O)c1ccc(O)cc1,-22.8%
13,COc1ccc(-c2nnc(-c3ccc4ccccc4c3)o2)cc1,15.1%
14,O=C(CCC(=O)OCC(F)(F)C(F)F)NCc1ccccc1,1.98%
15,COc1ccccc1CCCNC(=O)C1CCC(=O)N(CCN2CCOCC2)C1 (stereo unspecified),-4.18%
16,O=C(C1CCN(S(=O)(=O)c2ccc(Br)s2)CC1)N1CCN(C2CCCCC2)CC1,3.65%
17,Cc1ccc(S(=O)(=O)N2CCN(C(=O)CSc3cc(C)ccc3C)CC2)c(C)c1,13.7%
18,CCOc1cccc(/C=N/N2C(=O)CSC2=S)c1O,60.8% (active)
19,Cc1cccc(C)c1NC(=O)CNC(=O)c1c(C)nn(-c2ccccc2)c1C,-4.32%
20,COc1ccc(Cl)cc1NC(=O)CN(C)C(=O)c1cc2ccccc2cc1OC,11.4%
21,Cc1coc2c(O)cc3c(c12)OC1(N2CCCCC2)C(=O)NCCCC31 (stereo unspecified),101% (active)
22,O=Cc1cn(-c2ccccc2)nc1-c1ccccn1,-1.58%
23,CCc1nnc(NC(=O)CSc2nc3c(c(=O)n2-c2ccccc2OC)SCC3)s1,43%

row,SMILES,inhibition
1,C/C(=N/NC(=O)C1COc2ccccc2O1)c1ccco1 (stereo unspecified),-17.2%
2,c1ccc2cc3c(NCCN4CCOCC4)ccnc3cc2c1,6.78%
3,COCCNC(=O)Nc1ccc2nc(-c3ccco3)c(-c3ccco3)nc2c1,66.8% (active)
4,CCCCn1c(N)c(N(CC(C)C)C(=O)c2cccc(S(=O)(=O)N3CC(C)OC(C)C3)c2)c(=O)[nH]c1=O (stereo unspecified),-1.62%
5,CC(=O)Nc1ccc2c3c(ccc([N+](=O)[O-])c13)CC2,1.79%
6,Cc1ccc(C)c(NS(=O)(=O)c2c(C)[nH]c(C)c2C(=O)N2CCCCC2)c1,-16.2%
7,CC1(C)C=C2[C@H]3CC[C@@H]4[C@@]5(C)CCC(=O)C(C)(C)[C@@H]5CC[C@@]4(C)[C@]3(C)CC[C@@]2(C(=O)O)CC1,-28.4%
8,CN(Cc1nc(-c2cnccn2)no1)Cc1n[nH]c2c1CCCCC2,-10.5%
9,Cc1ccc2nc(-c3ccc(Br)cc3)cn2c1,91.8% (active)
10,CCc1ccc2[nH]c(=O)c(Cc3ccccc3)c(O)c2c1,-9.56%
11,CC[C@@H](C)[C@@H]1CN([C@@H](C)CN2CCC[C@H]2CN2C(N)=NC[C@H]2C(C)C)C(=N)N1CCc1ccc(Cl)c(Cl)c1,-10.9%
12,CC(=O)Nc1ccc(-c2cn3cccnc3n2)cc1,2.85%
13,COCCNC(=S)Nc1cc(S(=O)(=O)N2CCOCC2)ccc1N1CCCCC1,76.4% (active)
14,COC(=O)c1sc(N2CCN(Cc3ccccc3)CC2)nc1N,-11.2%
15,COc1ccccc1Cn1c(C)nnc1-c1cnn(C)c1N,-9.47%
16,O=C(c1ccc(Br)o1)N(c1ccccn1)C1CCCCC1,-15.9%
17,FC(F)(F)c1cccc(-c2cc3ccccc3nc2N2CCCC2)c1,13.8%
18,Cc1ccc(NC(=O)OCCNC(=O)c2ccncc2)cc1,-14.7%
19,O=C(CN1CCN(c2ccc(F)cc2)CC1)Nc1cccc(C(F)(F)F)c1,12.7%
20,NC(=O)c1c(NC(=O)CSc2nnc(-c3ccco3)n2N)sc2c1CCCC2,7.61%
21,COc1ccc(Cc2n[nH]c(=S)n2NC(=O)Nc2ccc(C)cc2)cc1,15.8%
22,Cc1noc(C)c1C(=O)OC(C)C(=O)Nc1ccc2c(c1)OCO2 (stereo unspecified),7.92%
